Source: PubChem BioAssay AID1159580 (chemical genetic matrix, 2015)
Where “and” joins values, the source holds several entries; their conditions need not be identical. Equal values may be shown once. Among all 5,500 compounds or so, about 2,000 (36%) were called active. Another 18% or so got no clear call; they are omitted. Rule as the data show it: active = normalized growth mostly below about 0.91 (no sharp cut-off); inconclusive = no clear call, values can overlap the other calls; inactive = mostly above about 0.92. The list shows a part of the results.

Assay: chemical genetic growth profiling, strain panel (AID 1159580);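 also: tested at 20 µM; growth read once vehicle control cultures reached saturation at 30 °C; 1 = growth at the plate median or of vehicle wells; lower values mean less growth of the strain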
Settings: S. cerevisiae deletion strains, growth OD

Measured: normalized growth

Nc1c2c(nc3ccccc13)CCCC2O (stereo not drawn)
inactive: locus YAL021C, strain ccr4, hits give low values 1.01 | locus YAL026C, strain drs2, hits give low values 1.01 | locus YAL030W, strain snc1, hits give low values 1.01 | locus YAL040C, strain CLN3, hits give low values 1.05 | locus YBL061C, strain skt5, hits give low values 1.01 | locus YBR009C, strain hhf1, hits give low values 1 | locus YBR021W, strain FUR4, hits give low values 0.94 | locus YBR023C, strain chs3, hits give low values 1.01 | locus YBR171W, strain sec66, hits give low values 1 | locus YBR229C, strain ROT2, hits give low values 1.01 | locus YBR231C, strain swc5, hits give low values 0.998 | locus YBR279W, strain paf1, hits give low values 1.02 | locus YCL011C, strain gbp2, hits give low values 1.01 | locus YCL016C, strain dcc1, hits give low values 1 | locus YCL029C, strain bik1, hits give low values 0.974 | locus YCL061C, strain MRC1 (second series), hits give low values 1.01 | locus YCL061C, strain MRC1, hits give low values 1.03 | locus YCL069W, strain vba3, hits give low values 1.01 | locus YCR088W, strain abp1, hits give low values 1 | locus YDL005C, strain med2, hits give low values 1 | locus YDL035C, strain GPR1, hits give low values 0.994 | locus YDL040C, strain nat1, hits give low values 1.01 | locus YDL074C, strain BRE1, hits give low values 1.04 | locus YDL101C, strain DUN1, hits give low values 1.01 | locus YDL134C, strain PPH21, hits give low values 1.01 | locus YDL185W, strain tfp1, hits give low values 0.964 | locus YDL192W, strain arf1, hits give low values 0.987 | locus YDR001C, strain nth1, hits give low values 1.01 | locus YDR069C, strain doa4, hits give low values 1 | locus YDR101C, strain arx1, hits give low values 0.995 | locus YDR137W, strain rgp1, hits give low values 1.01 | locus YDR159W, strain sac3, hits give low values 0.997 | locus YDR162C, strain NBP2, hits give low values 0.985 | locus YDR195W, strain ref2 0.917 | locus YDR297W, strain sur2, hits give low values 1.01 | locus YDR318W, strain mcm21, hits give low values 0.982 | locus YDR334W, strain swr1, hits give low values 1.01 | locus YDR335W, strain msn5, hits give low values 1.01 | locus YDR363W, strain ESC2, hits give low values 1 | locus YDR388W, hits give low values 0.985 | locus YDR392W, strain spt3, hits give low values 0.902 | locus YDR502C, strain sam2, hits give low values 0.998 | locus YEL003W, strain gim4, hits give low values 1.01 | locus YEL037C, strain rad23, hits give low values 1.01 | locus YEL061C, strain CIN8 (second series), hits give low values 1.01 | locus YEL061C, strain CIN8, hits give low values 1.03 | locus YER002W, strain NOP16, hits give low values 1.01 | locus YER015W, strain faa2, hits give low values 1 | locus YER016W, strain bim1, hits give low values 0.991 | locus YER110C, hits give low values 0.981 | locus YER111C, strain swi4, hits give low values 1 | locus YER155C, strain BEM2 (second series), hits give low values 1 | locus YER155C, strain BEM2, hits give low values 0.994 | locus YER167W, strain BCK2, hits give low values 1 | locus YFR010W, strain ubp6, hits give low values 1 | locus YGL078C, strain dbp3, hits give low values 0.992 | locus YGL086W, strain mad1, hits give low values 1.01 | locus YGL167C, strain pmr1, hits give low values 1 | locus YGL173C, strain kem1, hits give low values 1.01 | locus YGL227W, strain vid30, hits give low values 0.995 | locus YGL240W, strain doc1, hits give low values 0.987 | locus YGL248W, strain PDE1, hits give low values 1.02 | locus YGL253W, strain hxk2, hits give low values 1 | locus YGR078C, strain PAC10, hits give low values 1.03 | locus YGR135W, strain pre9, hits give low values 0.979 | locus YGR229C, strain SMI1, hits give low values 1.02 | locus YGR252W, strain gcn5, hits give low values 0.998 | locus YHR013C, strain ard1, hits give low values 0.945 | locus YHR027C, strain rpn1, hits give low values 1.01 | locus YHR030C, strain SLT2, hits give low values 0.993 and 0.981 | locus YHR079C, strain IRE1 (second series), hits give low values 0.976 | locus YHR079C, strain IRE1, hits give low values 0.983 | locus YHR094C, strain hxt1, hits give low values 0.992 | locus YHR129C, strain ARP1, hits give low values 1 | locus YHR142W, strain chs7, hits give low values 1.03 | locus YHR200W, strain rpn10, hits give low values 0.973 | locus YIL066C, strain RNR3, hits give low values 1.02 | locus YIL073C, strain SPO22, hits give low values 0.912 | locus YIL125W, strain kgd1, hits give low values 0.996 | locus YIR030C, strain dcg1, hits give low values 0.979 | locus YJL092W, strain hpr5, hits give low values 1.03 | locus YJL095W, strain BCK1 (second series), hits give low values 1.01 | locus YJL095W, strain BCK1, hits give low values 1.05 and 0.988 | locus YJL115W, strain asf1, hits give low values 1 | locus YJL129C, strain trk1, hits give low values 1.05 | locus YJL134W, strain LCB3, hits give low values 0.996 | locus YJL154C, strain vps35, hits give low values 1.01 | locus YJL164C, strain tpk1, hits give low values 1.02 | locus YJL166W, strain qcr8, hits give low values 1.01 | locus YJL168C, strain set2, hits give low values 0.991 | locus YJL187C, strain SWE1 (second series), hits give low values 1.03 | locus YJL187C, strain SWE1, hits give low values 1.02 | locus YJR043C, strain POL32, hits give low values 1.02
